This is a sample that favours compounds with a hit; in the whole collection about 6.9% have one here.
Giardia killer: Giardia lamblia killing; actives 0.15% (n = 340,000); activity change, % at 7.66 µM, hits read low; Giardia lamblia trophozoite viability; in the data active means activity change below about -80%; inconclusive means between about -30% and that limit;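 further: parasites exposed to compound for two days anaerobically before the ATP read; on the % scale 0 is the no-effect control and ±100 the full control effect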
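ATP-content bioluminescence gauges trophozoite survival. Cells (100/well) receive compound and incubate anaerobically for 48 hrs at 37 deg C; detection reagent follows for 15-30 min at room temperature.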
MCF10A rerep: DNA re-replication induction in MCF 10a cells; actives 2.9% (n = 350,000); Potency, µM (doses to about 46.1 µM), for inactives: at the highest dose activity, positive = re-replication, usual class: activators; MCF 10A DNA re-replication, Hoechst nuclear intensity, 48 h; further: potency means the concentration at half of the fitted maximal effect; % of control where 0% means no effect; nearly all actives have a fitted effect of over 50% in size
SW480 rereplic: inducers of DNA re-replication in SW480 colon cancer cells; Potency, µM (titrated, usually from 46.1 µM), inactives show top-dose re-replication activation, most hits filed as activators; actives 1.8% (n = 340,000); SW480 DNA re-replication, Hoechst DNA content imaging, 48 h; AID 624297; further: potency means the concentration at half of the fitted maximal effect; % of control where 0% means no effect; nearly all actives have a fitted effect of over 55% in size
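Quantitative HTS format with DMSO vehicle controls; 48 hr drug incubation at 37 C, then 40 min Hoechst staining and scanning imager measurement at 405 nm excitation.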
KB-V1 cytotox: kills drug-selected multidrug resistant KB-V1 cells; KB-V1 MDR cells viability, CellTiter-Glo, 72 h; Potency, µM (doses to about 46.1 µM), actives largely listed as cytotoxic; actives 3.4% (n = 400,000); further: potency means the concentration at half of the fitted maximal effect; on the % scale 0 is the no-effect control and ±100 the full control effect; nearly all actives have a fitted effect of over 60% in size
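Cytotoxicity via CellTiter-Glo luminescence after 72 h compound exposure at 37 degrees C. Cells: drug-selected KB-V1 line, DMEM phenol-red free plus 10% FBS. Compounds tested at multiple concentrations; normalized data fitted to concentration-effect curves.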
ASM inhibitor: human S-ASM enzyme inhibition; placental ASM, HMU-PC fluorogenic substrate, 60 min; P17405; actives 0.006% (n = 340,000); Potency, µM (titrated, usually from 57.5 µM), without a hit: top-dose activity change, negative = inhibition, hits mostly inhibitors; AID 504937; further: potency means the concentration at half of the fitted maximal effect
Target sequence (P17405 47-631 limits assumed): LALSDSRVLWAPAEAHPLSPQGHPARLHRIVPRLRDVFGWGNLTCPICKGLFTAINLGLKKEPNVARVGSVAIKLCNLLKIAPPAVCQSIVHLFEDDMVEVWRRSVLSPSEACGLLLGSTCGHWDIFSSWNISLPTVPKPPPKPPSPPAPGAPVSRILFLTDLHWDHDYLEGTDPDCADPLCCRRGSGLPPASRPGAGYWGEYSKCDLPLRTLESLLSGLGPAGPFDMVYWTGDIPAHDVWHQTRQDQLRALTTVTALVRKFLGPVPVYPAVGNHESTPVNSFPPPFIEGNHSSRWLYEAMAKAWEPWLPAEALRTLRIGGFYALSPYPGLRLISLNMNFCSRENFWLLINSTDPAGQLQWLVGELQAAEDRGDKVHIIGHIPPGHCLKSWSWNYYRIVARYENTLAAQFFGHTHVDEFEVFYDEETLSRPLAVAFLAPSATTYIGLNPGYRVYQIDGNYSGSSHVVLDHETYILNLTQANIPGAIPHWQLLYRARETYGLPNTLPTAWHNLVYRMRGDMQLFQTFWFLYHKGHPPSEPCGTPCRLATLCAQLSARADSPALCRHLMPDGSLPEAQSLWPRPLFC
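Fluorogenic HMU-PC substrate (9 uM final) is turned over by placental ASM in 60 min at 37 C after a 10 min compound preincubation. Reaction ended by alkaline stop (pH 10), with fluorescence read at 386/447 nm.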
KB-3-1 tox: KB-3-1 parental cell cytotoxicity; AID 1347075; Potency, µM (top dose mostly 46.1 µM), hits mostly cytotoxic; actives 1.4% (n = 400,000); KB-3-1 viability, CellTiter-Glo ATP luminescence, 72 h; further: potency means the concentration at half of the fitted maximal effect; on the % scale 0 is the no-effect control and ±100 the full control effect; nearly all actives have a fitted effect of over 60% in size
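Luminescent ATP read-out (CellTiter-Glo) measures survival of drug-naive KB-3-1 cells after 72 h compound exposure at 37 °C. Titration series was screened from lowest to highest concentration, with DMSO vehicle plates as background controls.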
The depositor's hits bear a star; i = inactive; ? = inconclusive; / = no result given; ! = not active in a repeat. Unless noted, the call rests on the fitted dose curve; in most records, active means well fitted curve in the direction sought with a large enough effect; inconclusive means small, poorly fitted or top-dose-only effect, or another doubt; inactive means no such curve, though single readings can be large; an effect the other way counts as inactive or inconclusive.

SMILES	Giardia killer	MCF10A rerep	SW480 rereplic	KB-V1 cytotox	ASM inhibitor	KB-3-1 tox
COc1cccc(NC(=O)C(C)Sc2nnc(C3CC3)n2C2CC2)c1 (centres undefined)	23	9%	-45%	i	6%	i
COc1ccc2c(C)c(CCC(=O)NCCc3ccccc3)c(=O)oc2c1	/	/	/	?	/	i
O=C(COC(=O)c1cc(=O)[nH]c2ccccc12)NC(=O)c1ccccc1	-2	-1%	26µM*	i	3%	i
CC1CC(=O)N(CC(=O)Nc2ccc3c(c2)OCO3)c2ccccc2S1 (centres undefined)	0	3%	1%	16µM*	-6%	?
COC(=O)c1[nH]c2c(c1C)C(=O)CC(c1cccc(OC)c1)C2 (centres undefined)	-4	?	0.73µM*	?	1%	?
CCCCCn1cnc2c(sc3nc4c(cc32)CSC(C)(C)C4)c1=O	1	-51%	-75%	15µM*	4%	i
Cn1c(CN2CCOCC2)nc2cc(NC(=O)COc3ccccc3)ccc21	-8	-2%	1%	16µM*	7%	i
CC1=NN(C(=O)c2ccc(Cn3cc(Br)c([N+](=O)[O-])n3)o2)C(O)(C(F)(F)F)C1 (centres undefined)	-13	-2%	10µM*	i	2%	i
Cc1ccc(NC(=O)c2csc(-c3ccccc3)c2C)cc1	?	26%	-6%	i	2%	i
O=S(=O)(Nc1ccc(Cl)cc1)c1ccc(N2CCOCC2)c(NC(=S)NC2CC2)c1	11	-1%	1%	i	-1%	i
CN(CCOc1ccc(Cl)cc1)C(=O)c1cc(-c2ccco2)nc2ccccc12	1	?	-28%	16µM*	/	i
COc1cccc(NC(=O)COc2ccccc2)c1	26	23µM*	20%	i	3%	i
COc1ccc(CN(C(=O)Cc2cccs2)C(C(=O)NC2CCCC2)c2ccncc2)cc1 (centres undefined)	9	3%	4%	i	0%	i
O=C(NCc1cccs1)c1ccccc1F	8	-8%	-8%	i	1%	i
CCN=c1scc(-c2cccs2)n1/N=C/c1cc(OC)ccc1O	-1	5.8µM*	?	?	7%	18µM*
Cn1c(=S)oc2ccccc21	6	?	-1%	i	5%	i
Cc1cc(C(=O)N/N=C/c2ccc([N+](=O)[O-])o2)c(C)o1	-97*	5%	?	i	-2%	i
Cc1ccc(C(C)C)c(OCCNC(=S)Nc2cccc3ccccc23)c1	10	?	5.6µM*	i	-7%	?
COc1ccc(NC(=O)c2cn(CC(C)C)c(=O)c3cc(OC)c(OC)cc23)cc1Cl	/	/	/	i	/	i
CNC(=O)COC(=O)c1ccc([N+](=O)[O-])cc1Cl	-19	-8%	-6%	i	-1%	i
COc1ccc(CN2CCC3CC2c2cc(-c4cccc(C)c4)ccc23)cc1 (centres undefined)	?	9.2µM*	?	i	-9%	i
CN(C)c1ccc(C2C=C(c3ccccc3)Nc3nnnn32)cc1 (centres undefined)	/	/	/	i	/	i
CC(=O)Nc1ccc(CC(=O)NCCC(c2ccccc2)c2ccccc2)cc1	-19	?	21µM*	i	0%	i
N#Cc1ccc(CN2CCN(CC(=O)NCCc3ccc(Cl)cc3Cl)CC2)cc1	-8	?	?	18µM*	1%	i
Cc1cc(C(=O)OCC(=O)NC(=O)C2CCCCC2)ccc1[N+](=O)[O-]	15	/	/	i	/	i
SMILES	Giardia killer	MCF10A rerep	SW480 rereplic	KB-V1 cytotox	ASM inhibitor	KB-3-1 tox
COc1ccc(C(=O)/C=C/c2ccccc2)c(O)c1	-22	?	?	i	18%	i
CCOC(=O)C1NN=C(C(=O)c2ccccc2)C1c1ccccc1 (centres undefined)	1	10%	0%	21µM*	-2%	i
CCCc1nc(SC)ncc1C(=O)N1CCN(c2ccc(Cl)cc2)CC1	/	/	/	i	/	i
O=C(c1ccccc1)c1nn(-c2ccc(Cl)cc2)c(=O)cc1C(F)(F)F	-10	12µM*	?	18µM*	-2%	?
CCc1ccccc1NC(=O)CSc1nc2n[nH]c(C)c2c(=N)n1-c1cccc(OC)c1	10	?	18%	8.2µM*	-16%	i
Cn1c(=O)c2c(-c3ccccc3)n3c(c2n(C)c1=O)C(c1ccccc1[N+](=O)[O-])Nc1ccccc1-3 (centres undefined)	/	/	/	i	/	i
Cc1nc(SCc2ccc(Br)cc2)[nH]c(=O)c1C	-3	7.3µM*	-5%	i	1%	i
COc1ccc(NC(=O)/C(Cl)=C(/Cl)S(=O)Cc2ccc(Cl)cc2)cn1 (centres undefined)	-4	?	?	5.8µM*	-4%	7.3µM*
Nn1c(=O)[nH]c2ccccc2c1=O	-2	5%	-4%	i	-5%	i
CC(C)(C)c1ccc(S(=O)(=O)N(CCCN2CCOCC2)Cc2cccs2)cc1	3	5.8µM*	?	i	-2%	i
COc1cc2c(cc1OC)C(c1ccc(-c3ccc(Cl)cc3Cl)o1)=NCC2	-2	?	?	2.6µM*	-3%	23µM*
N=C1C(c2nc3ccccc3s2)=C(O)CN1Cc1ccccc1	12	5.2µM*	?	?	3%	4.1µM*
CCN1C(=O)C2(Nc3ccccc3-c3nc4ccccc4n32)c2cc(OC)ccc21 (centres undefined)	-2	1%	1%	13µM*	5%	?
CCC(c1nnnn1C(C)(C)C)N(Cc1ccco1)Cc1cc2cccc(C)c2[nH]c1=O (centres undefined)	-6	9%	2%	23µM*	-9%	i
Cc1cc(C#Cc2c(-c3ccccc3)n(C)c3ccccc23)ccc1F	3	8.2µM*	-11%	i	123%	i
O=C1Nc2ccccc2C1=Nc1ccc2[nH]c3ccccc3c2c1	-7	1%	1%	i	181%	i
Cn1c(=O)c2c(nc(N3CCOCC3)n2Cc2cccc(Br)c2)n(C)c1=O	/	/	/	?	/	i
O=C(Nc1c(C(=O)N2CCOCC2)cnn1-c1ccccc1)c1ccc(F)cc1	-18	3%	-2%	/	1%	/
NC(=O)C1CCCN(C(=O)NC2CCCCC2)C1 (centres undefined)	-22	1%	3%	i	2%	i
CCOc1ccccc1NC(=O)CN1C(=O)C2(SCC(=O)N2c2ccc(C)cc2)c2ccccc21 (centres undefined)	/	/	/	i	/	?
O=C(Nc1ccccc1Br)C(Cc1ccccc1)NS(=O)(=O)c1cccc2nsnc12 (centres undefined)	/	/	/	i	/	i
CC(C)Oc1cccc(-c2ccnc(N3CCC(C(N)=O)CC3)n2)c1	/	/	/	i	/	i
Cc1ccccc1Cn1c(C)c(C(=O)N(C)Cc2ccc(F)cc2)sc1=O	/	/	/	16µM*	/	?

Screening data deposited in PubChem BioAssay by National Center for Advancing Translational Sciences (NCATS).
